Dicer processing = blocks human Dicer maturation of pre-miR-21; 47,000 tested, 6% active; cat-ELCCA pre-miR-21 Dicer processing, chemiluminescence; hits give high values; z-score at 25 µM; Q9UPY3; in the data active = z-score above about 3, passing the limit was not always enough;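 note: plate controls were vehicle for no effect and no enzyme for full effect; higher signal means more uncleaved substrate so more Dicer inhibition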
* hit, by the source's call. The entries come from a sample that favours hits as a whole.

SMILES | Dicer processing
Cc1ccccc1CN1C(=O)C(O)(CC(=O)c2ccccn2)c2cc(Cl)ccc21 (configuration not stated) | 1.8
CN1C(=O)c2cccc3c(Br)c(N)cc(c23)C1=O | -1
Fc1cccc(Cl)c1Cn1nnc(-c2c(Cl)cccc2Cl)n1 | 0.74
Cc1ccc2c(c1)C1C=CCC1C(c1ccccc1Cl)N2 (configuration not stated) | 4.1*
CCCCC#Cc1cncc(C(=O)N/N=C/c2ccccc2)c1 | -0.3
FC(F)(F)c1c2c(nc3cc(-c4ccc(Cl)cc4)nn13)-c1ccccc1C2 | -1.3
CC(C)(C)NC(=S)NN1C2CSC1CS2 | -4.9
O=C1CC(c2ccccc2Cl)Nc2ccc3ccccc3c21 (configuration not stated) | 1.8
CCc1nc(SCC(=O)c2ccc(O)c(O)c2)n[nH]1 | 0.01
COc1ccc(O)c(C2=NN3C(C2)c2cccc(OC)c2OC3c2ccccc2F)c1 (configuration not stated) | 0.02
COC(=O)c1ccsc1NC(=O)CN1CCN(S(=O)(=O)c2ccc(C)cc2)CC1 | 1.4
CCOC(=O)Nc1ccccc1C(=O)OC | 5.4*
Cc1ccc(C(=O)Cn2c(C)[n+](C)c3ccccc32)cc1 | -0.17
COc1ccccc1NC(=O)NNC(=S)NCC(OC)OC | -0.02
C=CCn1c(CSc2nc(-c3ccccc3)cn2-c2ccc(OC)cc2OC)n[nH]c1=S | 3.4*
CC(=O)/C(N=Nc1ccc(C)cc1[N+](=O)[O-])=C(\C)O | 3.2*
O=c1oc2c(-c3ccccc3Cl)cc(O)cc2s1 | 3.6*
COC(=O)c1ccc(OCC(O)Cn2c(C)[n+](C)c3ccccc32)cc1 (configuration not stated) | 0.87
CSc1nnc2c(n1)OC(c1ccc(Br)cc1)Nc1ccccc1-2 (configuration not stated) | 5.4*
CS(=O)(=NS(=O)(=O)c1ccc(S(=O)(=O)c2ccc(C(F)(F)F)cn2)s1)c1ccc(Cl)cc1 (configuration not stated) | 0.87
CCOC(=O)c1cnn2c(C(F)F)cc(-c3ccc(C)cc3)nc12 | 3.5*
Cc1ccc(Nc2nc(-c3ccc(O)c(O)c3)cs2)nc1 | 2.1
CCOC(=O)/C(C#N)=C/Nc1nc2ccc(C(=O)OCC)cc2s1 | 1.3
O=C(COC(=O)c1cc2ccccc2cc1OC(=O)c1ccc(Cl)cc1)c1ccccc1 | -0.71
O=C(Nc1ccc(F)cc1F)c1cnccn1 | 2
SMILES | Dicer processing
COc1ccc(NC2=NC(C)(CO)CS2)cc1 (configuration not stated) | 0.62
CC(=O)/C(N=Nc1ccc(F)cc1)=C(\C)O | 0.97
Cc1cccc(Nc2ccc(-c3ccccc3)nn2)c1 | 1.5
O=C(Nc1cc(C(F)(F)F)cc(C(F)(F)F)c1)Nc1ccc(CSc2ccc(Cl)cc2)o1 | -0.18
Cc1onc(-c2c(Cl)cccc2Cl)c1NC(=O)NN(C)C(=S)SCc1c(F)cccc1Cl | 0.26
COc1ccc(C2CC(C(F)(F)F)n3ncc(C(=O)NCC4CCCO4)c3N2)cc1OC (configuration not stated) | -0.63
CC(=O)Oc1cc(OC(C)=O)c2c(c1O)C(=O)c1ccccc1C2=O | 1.5
CCCOC(=O)Cn1nnc2sc3c(c2c1=O)CCCC3 | 1.9
CCSc1nnc2c(n1)OC(c1ccc(O)cc1)Nc1ccccc1-2 (configuration not stated) | -0.74
Cc1ccc(N2C(=O)SC(Nc3ccc(C(=O)O)cc3)C2=O)cc1C (configuration not stated) | 1.3
O=C(O)c1nn(-c2ccc(Cl)cc2)c(=O)c2ccccc12 | -0.06
C[C@H]1c2cccc(O)c2C(O)=C2C(=O)[C@]3(O)C(O)=C(C(N)=O)C(=O)[C@@H](N(C)C)[C@@H]3[C@@H](O)[C@@H]21 | -0.88
CN1CCN(CCCCC(=O)O)CC1 | 4*
CC1=C(C(=O)OCC2CCCO2)C(c2ccccc2OCc2ccccc2)C2=C(CCCC2=O)N1 (configuration not stated) | 3.6*
N#Cc1cc(N)ccc1SCc1ccccc1 | -3.1
Cn1c(=O)n(C)c2cc(S(=O)(=O)NC3CCCCC3)ccc21 | -0.28
CC(C)NC(=O)Oc1noc2cc(Cl)ccc12 | -0.39
Cc1cc(C)nc(-n2[nH]c(C)c(Cc3ccc(C(C)(C)C)cc3)c2=O)n1 | -1.6
Brc1ccc(CSc2nc3ccccc3o2)cc1 | 0.17
CCc1cccc(C)c1N1C(=O)c2cccnc2C1=O | 1.3
Nc1ccc(Cl)c(-c2nc3ccccc3o2)c1 | 0.83
O=C1C2ON(c3ccccc3)C(c3cccnc3)C2C(=O)N1c1ccc(F)cc1 (configuration not stated) | 0.56
O=C(CSc1nc2ccccc2o1)N1CCc2c([nH]c3ccccc23)C1C(F)(F)F (configuration not stated) | -2.8
O=C1OCCCN=C(c2ccccc2)c2ccccc21 | -0.18
O=C1c2cccnc2C(=O)N1c1ccc(Br)cc1OC(F)(F)F | 2
SMILES | Dicer processing
CCC(C)Sc1scc(-c2ccc(Cl)cc2)c1C#N (configuration not stated) | 0.21
COc1ccc(-c2nc(-c3ccccn3)no2)cc1OC | 1.2
CCN(CC)CCn1c(NCc2ccc(C)cc2)nc2ccccc21 | 0.08
CC(C)(CC(=O)O)CC(=O)Nc1ccc2c(c1)OCO2 | -0.24
Cc1cc(C)n2ncc(-c3ccc(Cl)cc3)c2n1 | 3.9*
CC(=O)c1ccc(NC(=O)CSCC(=O)O)cc1 | 4.3*
Cc1cccc(C)c1OCC(O)Cn1cnc2ccccc21 (configuration not stated) | 0.99
CC1CCc2c(sc3nnn(CC(=O)Nc4ccc(Cl)cc4)c(=O)c23)C1 (configuration not stated) | 3.6*
CCCCCCNc1nc(C)nc2c1sc1nc3c(cc12)COC(C)(C)C3 | 0.21
COc1ccccc1Nc1nc(C)cs1 | -0.15
COc1ccc(C2C(C(=O)c3cccs3)=C(O)C(=O)N2CCCn2ccnc2)cc1 (configuration not stated) | -0.81
Cc1ccc2nc(Cc3ccc(N)cc3)oc2c1 | 0.81
O=C(Cn1nnc2sc3c(c2c1=O)CCCC3)Nc1ccccc1Cl | -0.44
CCCSc1nc2ccccc2n1CC(=O)O | -2
C=CCN1C(=O)C(O)(CC(=O)c2ccc(C(C)(C)C)cc2)c2ccccc21 (configuration not stated) | -1.6
CN1C(=O)C(O)(CC(=O)c2ccc(C(C)(C)C)cc2)c2ccccc21 (configuration not stated) | 0.59
CCCc1c(C)c(C#N)c2nc3ccccc3n2c1NCc1cccnc1 | -1.6
Cc1ccc(CNCc2ccc3c(c2)OCO3)cc1 | 0.29
O=C(Nc1ccc(Cl)cc1)N1CCCc2ccccc21 | 4.3*
COc1ccc(-c2nc3c([nH]2)c(=O)n(C)c(=O)n3C)c(OC)c1 | -0.42
CCOc1cc(C2C(C(=O)OC(C)C)=C(C)NC3=C2C(=O)CC(c2ccccc2)C3)ccc1O (configuration not stated) | 11*
S=C(N/N=C/C=C/c1ccccc1)NC1CC2CC1C1C=CCC21 (configuration not stated) | 0.15
COC(=O)c1cc(C)nc(Sc2ccccc2NC(=O)c2ccc(Cl)cc2)n1 | -2.1
O=C(CSc1nc2ccccc2o1)NC(=O)CSc1nc2ccccc2o1 | 2.5
C=CCN1C(=O)C2(/C(=C(/O)c3ccccc3)C(=O)C(=O)N2CCCN(C)C)c2ccccc21 (configuration not stated) | 4*
O=C(Nc1ccc(Cl)cc1)c1cc2n(n1)C(C(F)(F)F)CC(c1ccco1)N2 (configuration not stated) | 1.4
